# Data taken from the supplement of paper PMC12067093, “Discovery and optimisation of a covalent ligand for TRIM25 and its application to targeted protein ubiquitination” (Chemical Science, 2025).
# Of roughly 21,000 targets only a part is listed; those with the largest changes were picked by preference.
# Compound: Cc1cc(ccc1-c1ccccc1)C(=O)N1CCCN(CC1)C(=O)CCl [compound 10]
# Assay: probe-labelled cysteine peptide fold change vs DMSO (competition) (log2 fold change); higher = less target engagement (more negative = stronger competition)
# Conditions: THP-1, incubation time: 4 h
# 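Note: competitive profiling in live THP-1 cells: cysteine peptides tagged with an iodoacetamide desthiobiotin (IA-DTB) probe, intensity after compound treatment relative to DMSO-treated cells.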
# Chain of UniProt Q9Y4A5 (Q9Y4A5 whole entry, looked up): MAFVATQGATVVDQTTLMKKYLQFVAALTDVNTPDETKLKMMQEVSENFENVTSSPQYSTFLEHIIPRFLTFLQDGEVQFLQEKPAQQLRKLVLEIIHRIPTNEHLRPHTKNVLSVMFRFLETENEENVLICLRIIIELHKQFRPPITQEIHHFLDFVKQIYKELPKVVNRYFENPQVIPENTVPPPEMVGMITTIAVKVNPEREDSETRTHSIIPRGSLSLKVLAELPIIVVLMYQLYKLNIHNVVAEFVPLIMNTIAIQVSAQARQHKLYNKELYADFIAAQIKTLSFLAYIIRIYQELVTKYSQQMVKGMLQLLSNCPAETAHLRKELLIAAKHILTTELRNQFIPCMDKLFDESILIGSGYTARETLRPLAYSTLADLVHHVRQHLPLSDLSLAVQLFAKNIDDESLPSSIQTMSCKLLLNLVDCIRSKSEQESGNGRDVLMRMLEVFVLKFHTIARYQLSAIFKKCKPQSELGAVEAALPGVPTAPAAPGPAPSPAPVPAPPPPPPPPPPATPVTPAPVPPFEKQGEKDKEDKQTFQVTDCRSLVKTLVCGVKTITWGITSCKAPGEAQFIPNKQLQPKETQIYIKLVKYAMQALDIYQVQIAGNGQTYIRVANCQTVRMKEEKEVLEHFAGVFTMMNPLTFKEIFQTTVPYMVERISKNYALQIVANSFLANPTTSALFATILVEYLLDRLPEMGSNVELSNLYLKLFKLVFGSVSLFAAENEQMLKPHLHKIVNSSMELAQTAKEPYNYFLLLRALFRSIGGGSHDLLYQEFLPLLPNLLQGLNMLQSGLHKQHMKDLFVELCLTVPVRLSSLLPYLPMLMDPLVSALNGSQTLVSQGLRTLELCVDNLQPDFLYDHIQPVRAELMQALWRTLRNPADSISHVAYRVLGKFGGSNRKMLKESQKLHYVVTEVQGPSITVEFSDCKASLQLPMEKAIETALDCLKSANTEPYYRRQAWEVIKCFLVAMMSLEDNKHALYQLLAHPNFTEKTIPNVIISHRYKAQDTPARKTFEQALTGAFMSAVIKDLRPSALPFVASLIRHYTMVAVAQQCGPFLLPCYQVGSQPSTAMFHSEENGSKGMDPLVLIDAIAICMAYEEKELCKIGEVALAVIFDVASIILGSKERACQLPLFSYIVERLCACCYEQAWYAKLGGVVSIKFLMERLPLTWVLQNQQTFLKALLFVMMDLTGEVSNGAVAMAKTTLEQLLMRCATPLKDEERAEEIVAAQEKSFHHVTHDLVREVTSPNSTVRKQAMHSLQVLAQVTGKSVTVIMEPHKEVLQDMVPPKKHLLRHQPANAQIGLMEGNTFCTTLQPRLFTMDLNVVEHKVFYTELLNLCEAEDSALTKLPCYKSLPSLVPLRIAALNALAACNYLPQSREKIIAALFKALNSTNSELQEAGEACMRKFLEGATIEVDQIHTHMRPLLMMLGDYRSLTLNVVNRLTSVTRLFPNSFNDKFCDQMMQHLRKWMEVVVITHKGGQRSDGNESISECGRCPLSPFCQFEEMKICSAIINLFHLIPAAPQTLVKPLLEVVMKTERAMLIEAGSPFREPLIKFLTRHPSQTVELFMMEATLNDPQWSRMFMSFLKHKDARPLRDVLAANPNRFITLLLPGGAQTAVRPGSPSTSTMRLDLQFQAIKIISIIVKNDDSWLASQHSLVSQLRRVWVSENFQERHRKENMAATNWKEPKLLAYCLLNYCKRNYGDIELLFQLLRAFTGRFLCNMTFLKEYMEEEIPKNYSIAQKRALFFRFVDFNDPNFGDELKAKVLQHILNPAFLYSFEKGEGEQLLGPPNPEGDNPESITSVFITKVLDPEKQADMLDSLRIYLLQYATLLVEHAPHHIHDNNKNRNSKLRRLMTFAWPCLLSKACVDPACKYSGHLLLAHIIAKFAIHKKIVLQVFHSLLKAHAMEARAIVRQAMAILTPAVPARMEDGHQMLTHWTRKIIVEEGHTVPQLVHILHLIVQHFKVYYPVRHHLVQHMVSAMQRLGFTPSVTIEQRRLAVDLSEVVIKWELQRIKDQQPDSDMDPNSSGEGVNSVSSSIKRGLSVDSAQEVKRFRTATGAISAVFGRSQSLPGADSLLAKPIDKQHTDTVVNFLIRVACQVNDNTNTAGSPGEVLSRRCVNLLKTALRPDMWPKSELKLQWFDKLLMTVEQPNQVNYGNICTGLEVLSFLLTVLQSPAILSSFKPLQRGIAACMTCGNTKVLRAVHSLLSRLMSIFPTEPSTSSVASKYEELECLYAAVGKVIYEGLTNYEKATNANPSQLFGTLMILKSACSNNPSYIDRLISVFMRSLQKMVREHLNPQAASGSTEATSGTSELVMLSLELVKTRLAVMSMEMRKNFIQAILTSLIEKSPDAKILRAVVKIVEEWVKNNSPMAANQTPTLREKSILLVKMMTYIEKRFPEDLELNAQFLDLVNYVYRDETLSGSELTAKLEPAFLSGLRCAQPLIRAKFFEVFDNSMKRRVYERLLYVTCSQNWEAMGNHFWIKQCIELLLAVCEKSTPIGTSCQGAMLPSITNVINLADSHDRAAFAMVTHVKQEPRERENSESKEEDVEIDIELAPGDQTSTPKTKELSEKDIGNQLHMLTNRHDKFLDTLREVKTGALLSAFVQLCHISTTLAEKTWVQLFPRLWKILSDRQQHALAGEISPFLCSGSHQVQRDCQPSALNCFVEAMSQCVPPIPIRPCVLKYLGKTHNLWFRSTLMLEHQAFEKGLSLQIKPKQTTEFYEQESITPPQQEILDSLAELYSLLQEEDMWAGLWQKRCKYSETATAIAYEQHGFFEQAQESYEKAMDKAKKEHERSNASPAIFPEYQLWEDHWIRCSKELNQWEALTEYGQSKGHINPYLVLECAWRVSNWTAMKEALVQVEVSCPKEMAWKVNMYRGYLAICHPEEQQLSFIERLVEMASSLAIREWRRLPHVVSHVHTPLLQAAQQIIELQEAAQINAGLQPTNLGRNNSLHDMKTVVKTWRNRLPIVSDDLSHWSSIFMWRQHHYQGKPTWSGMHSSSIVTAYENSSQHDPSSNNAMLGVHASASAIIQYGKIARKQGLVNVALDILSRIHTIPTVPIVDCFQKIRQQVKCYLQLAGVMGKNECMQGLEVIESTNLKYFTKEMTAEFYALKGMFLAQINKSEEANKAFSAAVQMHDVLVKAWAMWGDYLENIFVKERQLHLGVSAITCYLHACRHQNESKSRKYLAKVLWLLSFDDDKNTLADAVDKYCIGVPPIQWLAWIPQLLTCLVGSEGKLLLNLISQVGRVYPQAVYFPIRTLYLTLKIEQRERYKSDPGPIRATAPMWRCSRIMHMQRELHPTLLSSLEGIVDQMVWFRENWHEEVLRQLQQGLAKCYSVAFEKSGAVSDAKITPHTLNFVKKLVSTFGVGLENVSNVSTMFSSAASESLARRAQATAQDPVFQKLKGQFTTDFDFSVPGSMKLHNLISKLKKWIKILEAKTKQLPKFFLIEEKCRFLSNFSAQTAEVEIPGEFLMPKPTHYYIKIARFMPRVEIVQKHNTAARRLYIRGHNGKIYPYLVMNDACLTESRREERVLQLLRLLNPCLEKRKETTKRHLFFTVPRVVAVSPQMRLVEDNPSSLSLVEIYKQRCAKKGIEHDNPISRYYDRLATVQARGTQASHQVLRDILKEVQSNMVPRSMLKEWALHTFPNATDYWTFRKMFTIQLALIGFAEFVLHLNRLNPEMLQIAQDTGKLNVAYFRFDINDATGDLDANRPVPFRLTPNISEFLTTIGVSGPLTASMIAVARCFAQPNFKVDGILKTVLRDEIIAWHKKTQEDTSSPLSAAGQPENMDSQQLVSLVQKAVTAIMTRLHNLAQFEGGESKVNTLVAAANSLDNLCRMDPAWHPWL
# Chain of UniProt P41226 (P41226 whole entry, looked up): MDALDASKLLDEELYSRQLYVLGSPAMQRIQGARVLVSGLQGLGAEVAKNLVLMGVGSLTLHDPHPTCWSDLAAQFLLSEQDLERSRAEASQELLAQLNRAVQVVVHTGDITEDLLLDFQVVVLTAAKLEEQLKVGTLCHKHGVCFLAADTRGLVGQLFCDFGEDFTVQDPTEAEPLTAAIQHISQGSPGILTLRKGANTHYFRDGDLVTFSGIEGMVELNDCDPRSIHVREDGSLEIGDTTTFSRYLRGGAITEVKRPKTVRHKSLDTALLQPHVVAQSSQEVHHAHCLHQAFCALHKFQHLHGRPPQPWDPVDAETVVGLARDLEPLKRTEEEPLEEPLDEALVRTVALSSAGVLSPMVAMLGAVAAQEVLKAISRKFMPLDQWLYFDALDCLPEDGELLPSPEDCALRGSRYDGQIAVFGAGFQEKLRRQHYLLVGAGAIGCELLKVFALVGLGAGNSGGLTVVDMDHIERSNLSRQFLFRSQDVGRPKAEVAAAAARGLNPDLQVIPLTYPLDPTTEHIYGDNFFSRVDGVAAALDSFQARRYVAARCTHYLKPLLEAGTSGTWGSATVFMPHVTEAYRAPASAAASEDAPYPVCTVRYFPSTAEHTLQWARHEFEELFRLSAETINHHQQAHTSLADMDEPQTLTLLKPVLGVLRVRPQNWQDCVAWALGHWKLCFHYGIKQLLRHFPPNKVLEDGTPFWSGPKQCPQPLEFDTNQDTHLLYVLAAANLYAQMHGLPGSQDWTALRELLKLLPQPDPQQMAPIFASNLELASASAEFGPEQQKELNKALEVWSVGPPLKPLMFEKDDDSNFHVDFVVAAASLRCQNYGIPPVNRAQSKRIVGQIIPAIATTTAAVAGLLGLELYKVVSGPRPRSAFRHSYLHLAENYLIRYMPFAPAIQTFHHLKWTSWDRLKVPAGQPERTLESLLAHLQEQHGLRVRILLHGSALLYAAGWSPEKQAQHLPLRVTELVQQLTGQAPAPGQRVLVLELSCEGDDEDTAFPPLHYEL
# Chain of UniProt P60604 (P60604 whole entry): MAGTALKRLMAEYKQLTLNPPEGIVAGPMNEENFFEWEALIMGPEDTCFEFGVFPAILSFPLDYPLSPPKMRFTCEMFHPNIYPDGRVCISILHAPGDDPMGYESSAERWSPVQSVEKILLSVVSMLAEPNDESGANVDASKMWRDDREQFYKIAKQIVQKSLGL
# Chain of UniProt P10599 (P10599 whole entry, looked up): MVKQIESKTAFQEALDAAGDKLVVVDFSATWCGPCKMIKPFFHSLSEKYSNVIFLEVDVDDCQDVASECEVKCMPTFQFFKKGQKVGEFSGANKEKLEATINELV
Target,probe-labelled cysteine peptide fold change (10 µM),probe-labelled cysteine peptide fold change (50 µM)
UBA3_Q8TBC4_28_MAVDGGCGDTGDWEGR (UniProt Q8TBC4),-0.245,-0.0349
TUBAL3_A6NHL2_322+323_YMACCLLYR<|>TUBA1B_P68366_315+316_YMACCLLYR<|>TUBA4A_Q9BQE3_315+316_YMACCLLYR (UniProt P68366+Q9BQE3+A6NHL2),-0.349,-0.661
USP40_Q9NVE5_50_NQGGTCYLNSLLQTLHFTPEFR (UniProt Q9NVE5),-0.592,-1.83
VRK3_Q8IV63_418_FVDKPGPFVGPCGHWIRPSETLQK (UniProt Q8IV63),-0.347,-1.2
TRPM4_Q8TD43_759_QSGRPGCCGGR (UniProt Q8TD43),-0.788,-2.09
TYK2_P29597_736_NLVHGNVCGR (UniProt P29597),-0.00731,-0.24
TTF1_Q15361_445_KTQACLASK (UniProt Q15361),-0.039,-0.411
UBA6_A0AVT1_721_ALQLLHCFPLDIR,0.0248,0.215
USP11_P51784_894_DGHYTTFACNK (UniProt P51784),-0.051,-0.393
USP15_Q9Y4E8_633+634_ISTETEETEGSLHCCK (UniProt Q9Y4E8),-0.567,-1.51
UBAP2_Q5T6F2_71_NQDECIVALHDCNGDVNK (UniProt Q5T6F2),0.0613,-0.0464
UBXN7_O94888_478_KLSHLDYDITLQEAGLCPQETVFVQER (UniProt O94888),0.134,-0.0436
TSTA3_Q13630_116_VVSCLSTCIFPDK (UniProt Q13630),-0.0711,-1.67
VAV3_Q9UKW4_187_CPENDIR (UniProt Q9UKW4),-0.136,-0.136
TRA2B_P62995_119_ANPDPNCCLGVFGLSLYTTER (UniProt P62995),0.163,0.111
VTA1_Q9NP79_87_QLGDNEAITQEIVGCAHLENYALK (UniProt Q9NP79),0.0147,0.136
TPX2_Q9ULW0_301_GCTIVK (UniProt Q9ULW0),0.583,0.294
USP24_Q9UPU5_995_QLCSPVDNIQIFTNDSLLTVNK (UniProt Q9UPU5),0.165,0.107
TRMT1_Q9NXH9_621_GDQCCYSHSPPTPR (UniProt Q9NXH9),-0.0265,-0.0659
TUBA4A_P68366_4_MRECISVHVGQAGVQMGNACWELYCLEHGIQPDGQMPSDK (UniProt P68366),-0.0787,-0.408
VPS16_Q9H269_763_SPIGYLPFVEICMK (UniProt Q9H269),0.149,0.152
USP40_Q9NVE5_1054_RIEICLEPLQK (UniProt Q9NVE5),0.0209,-0.0411
UBR7_Q8N806_155_RPYPDPEDEIPDEMIQCVVCEDWFHGR (UniProt Q8N806),0.0312,0.0116
TRIM33_Q9UPN9_582_GNMNCGAFQAHQMR (UniProt Q9UPN9),-0.217,-0.598
TRAP1_Q12931_527_KDTEVLFCFEQFDELTLLHLR (UniProt Q12931),0.143,0.314
VPS37A_Q8NEZ2_375_TICHCR (UniProt Q8NEZ2),0.41,1.08
UBA7_P41226_829_CQNYGIPPVNR (UniProt P41226),-0.03,0.153

Target,probe-labelled cysteine peptide fold change (10 µM),probe-labelled cysteine peptide fold change (50 µM)
TXN_P10599_32_LVVVDFSATWCGPCK (UniProt P10599),-0.415,-0.638
UBR7_Q8N806_155+158_RPYPDPEDEIPDEMIQCVVCEDWFHGR (UniProt Q8N806),-0.195,-1.14
UQCRC2_P22695_192_NALANPLYCPDYR (UniProt P22695),0.015,0.158
TRPM7_Q96QT4_1411_FFVSTPSQPSCK (UniProt Q96QT4),-0.337,-0.544
TRIM59_Q8IWR1_208_SFLTALCDVGNLINQEYTPQIER<|>IFT80_Q9P2H3-3_208_SFLTALCDVGNLINQEYTPQIER (UniProt Q9P2H3+Q8IWR1),0.237,-0.00617
UBR4_Q5T4S7_2222_HTACNEQQR (UniProt Q5T4S7),-0.245,-1.12
TXNDC9_O14530_94_ESENVVCHFYR (UniProt O14530),-0.0612,-0.0184
UNC45A_Q9H3U1_503_ALVGLCK (UniProt Q9H3U1),0.0377,-0.217
UBR1_Q8IWV7_1101_EVLTCILCQEEQEVK (UniProt Q8IWV7),-0.162,0.733
USP19_O94966_656+659_LVCPVCAK (UniProt O94966),-0.159,-1.2
VIM_P08670_328_RQVQSLTCEVDALK (UniProt P08670),0.00911,-0.139
UBN1_Q9NPG3_711_VGGVLCTEEK (UniProt Q9NPG3),-0.0763,0.0664
TTLL12_Q14166_361_PGVLLNQFPCENLLTVK (UniProt Q14166),-0.00778,-0.111
VCPIP1_Q96JH7_219_SQECLIPVHVDGDGHCLVHAVSR (UniProt Q96JH7),-2.4,< -5
UHRF2_Q96PU4_42_VWALFDVRPECQR (UniProt Q96PU4),-0.064,0.118
TRIM56_Q9BRZ2_41_TLPCLHTYCQDCLAQLADGGR (UniProt Q9BRZ2),0.238,0.113
UQCRC1_P31930_154_AVELLGDIVQNCSLEDSQIEK (UniProt P31930),0.114,0.272
TRPM2_O94759_72_ECVYFVESSK (UniProt O94759),-0.0415,-0.249
UBE2G2_P60604_75_FTCEMFHPNIYPDGR (UniProt P60604),-0.0589,-0.214
TPRKB_Q9Y3C4_167_LSSQEESIGTLLDAIICR (UniProt Q9Y3C4),0.0132,-0.163
UBR4_Q5T4S7_2618+2619_QLEGDCCSFITQLVNHFWK (UniProt Q5T4S7),0.0442,-1.45
UBR1_Q8IWV7_1603_NSLIELPDDYSCLLNQASHFR (UniProt Q8IWV7),-0.114,-0.631
UTP20_O75691_242_NMFHSCTGQAVK (UniProt O75691),-0.122,0.227
UROD_P06132_308_TVTLQGNLDPCALYASEEEIGQLVK (UniProt P06132),-0.0737,0.0622
TRRAP_Q9Y4A5_2513_STPIGTSCQGAMLPSITNVINLADSHDR (UniProt Q9Y4A5),0.223,0.295
UBR7_Q8N806_99+101_CDCGNSK (UniProt Q8N806),-0.364,-1.41
TXN2_Q99757_90+93_VVNSETPVVVDFHAQWCGPCK (UniProt Q99757),-1.92,-2.07

Target,probe-labelled cysteine peptide fold change (10 µM),probe-labelled cysteine peptide fold change (50 µM)
UCHL3_P15374_95_QTISNACGTIGLIHAIANNK (UniProt P15374),-0.157,-1.45
TTC39C_Q8N584_517_AVKDELCR (UniProt Q8N584),-0.00819,-0.291
UBE2O_Q9C0C9_375_NCAQGEGSMAK (UniProt Q9C0C9),-0.0634,-0.156
USP48_Q86UV5_512+514_WLDESTPTKPIDNHACLCSHDK (UniProt Q86UV5),-0.0825,-1.16
VLDLR_P98155_251_CPASEIQCGSGECIHK (UniProt P98155),-0.12,-0.248
UCK2_Q9BZX2_197_PAFEEFCLPTK (UniProt Q9BZX2),-0.0609,0.255
TRIM24_O15164_127+134_CPVCSQECAER (UniProt O15164),0.118,-0.0216
TXNDC5_Q8NBS9_350+353_FYAPWCGHCK (UniProt Q8NBS9),-0.375,-1.05
TYSND1_Q2T9J0_17_AAEQAGCMVSASR (UniProt Q2T9J0),0.0109,0.0758
TRIM5_Q9C035_95_VDHCAR (UniProt Q9C035),-0.107,-0.113
TPP1_O14773_365_GLTLLFASGDSGAGCWSVSGR (UniProt O14773),-0.146,0.0356
TXNIP_Q9H3M7_170_KVSCMFIPDGR (UniProt Q9H3M7),0.205,-1.47
UBE3D_Q7Z6J8_52_TPEGCTEIQLPAEVR (UniProt Q7Z6J8),0.0793,0.147
VAPA_Q9P0L0_179_KLMEECK (UniProt Q9P0L0),-0.0535,-0.275
USP34_Q70CQ2_1330_KGEGVQLPASCLPPPQK (UniProt Q70CQ2),-0.079,-0.0424
UBR4_Q5T4S7_2554_AVQCLNTSSK (UniProt Q5T4S7),-0.27,-0.543
UBE2T_Q9NPD8_24_ELHMLATEPPPGITCWQDK (UniProt Q9NPD8),-0.209,-0.165
TRNAU1AP_Q9NX07_157_ALTECQGAVGLGSKPVR (UniProt Q9NX07),-0.212,-0.171
TRANK1_O15050_1930_QHGCLLEAAR (UniProt O15050),-0.0687,-0.106
TWSG1_Q9GZX9_185_ISCESMGASK (UniProt Q9GZX9),-0.121,-0.0863
TTC1_Q99614_178_EMAINDCSK (UniProt Q99614),0.303,-0.13
TUBA3C_P0DPH7_4+20+25_MRECISIHVGQAGVQIGNACWELYCLEHGIQPDGQMPSDK<|>TUBA3D_P68363_4+20+25_MRECISIHVGQAGVQIGNACWELYCLEHGIQPDGQMPSDK<|>TUBA1B_Q6PEY2_4+20+25_MRECISIHVGQAGVQIGNACWELYCLEHGIQPDGQMPSDK<|>TUBA3E_Q9BQE3_4+20+25_MRECISIHVGQAGVQIGNACWELYCLEHGIQPDGQMPSDK (UniProt Q9BQE3+Q6PEY2+P68363+P0DPH7),0.318,0.131
TXN2_Q99757_93_VVNSETPVVVDFHAQWCGPCK (UniProt Q99757),-1.34,-1.7
USP3_Q9Y6I4_385_SFTDLEELDETELYMCHK (UniProt Q9Y6I4),-0.114,-0.984
TSN_Q15631_225_ETAAACVEK (UniProt Q15631),-0.291,-0.282
